Experimental data taken from publication PMC5540273 (PLoS ONE, 2017).

What follows are compounds tested on DAPK3. Conditions: concentration: 1 μM, replicates: in singlicate; n = 1.
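Also: KINOMEscan kinase panel screen.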

For `Cc1ccc(C)c(NC(=O)NC2CCN(c3ccnc(Nc4ccc(F)cc4)n3)C2)c1` (stereo not shown) [GSK1379720], which “%Inh” value is on record?
The value was 0%.

For `Cl.Cl.NCC(NC(=O)c1cc(-c2ccccc2)c(-c2ccnc3[nH]ccc23)s1)c1ccccc1` (stereo not shown) [GSK1321561], which “%Inh” value is on record?
The value was 12%.

With `CN(C)Cc1ccc(-c2ccc3c(Nc4ccc(Oc5ccccn5)cc4)ccnc3c2)o1` [GW567148] as the compound, how does the “%Inh” value read?
Its value is 0%.

For `COc1cccc(C(=O)Nc2cccc(Oc3ccc4nc(NC(=O)C5CC5)cn4n3)c2)c1`, which “%Inh” value is on record?
Its value is 9%.

Which “%Inh” value does the source give for `CNC(=O)c1ccccc1Nc1nc(Nc2ccc(N3CCOCC3)cc2)ncc1Cl.Cl` [GSK1576028] here?
The value was 89%.

For `C[C@@H]1CC[C@@H](C(=O)Nc2ccccc2)CN1c1cc(-c2ccc3c(N)n[nH]c3c2)nc(N)n1` [GSK2286062], which “%Inh” value is on record?
Its value is 20%.

How did the “%Inh” value turn out when `Cn1cc(-c2ccc3c(c2)CCN3C(=O)Cc2cccc(Cl)c2)c2c(N)ncnc21` [GSK2606590] was run?
Its value is 0%.

With `FC(F)(F)c1ccc(/C=C/c2cncnc2Nc2ccc3[nH]c(Cc4ccccc4)nc3c2)cc1` [GW709199] as the compound, how does the “%Inh” value read?
Its value is 11%.

How did the “%Inh” value turn out when `COc1cccc(NC(=O)NC2CCN(c3ccnc(Nc4cc(OC)c(OC)c(OC)c4)n3)C2)c1` (stereo not shown) [GSK1379763] was run?
Its value is 17%.

For `Fc1ccc(-c2ncn(C3CCNCC3)c2-c2ccnc(Oc3ccc(-c4ccccc4)cc3)n2)cc1` [SB-245391], which “%Inh” value is on record?
Its value is 22%.

For `Oc1cc(Nc2ccnc3cc(I)ccc23)ccc1F` [GW552771], which “%Inh” value is on record?
The value was 30%.

How did the “%Inh” value turn out when `COC(=O)Nc1nc2ccc(Oc3ccc(NC(=O)Nc4cc(C(F)(F)F)ccc4F)cc3)cc2n1C.Cl` [GW692089] was run?
The value was 0%.

With `CC(=O)N1CCN(c2ccc(Nc3nccc(-c4sc(C(C)C)nc4-c4cccc(NS(=O)(=O)c5cccc(Cl)c5)c4)n3)cn2)CC1` [GSK1660437] as the compound, how does the “%Inh” value read?
Its value is 6%.

For `Cl.Cl.NCC(C(=O)Nc1cc(Br)c(-c2ccnc3[nH]ccc23)s1)c1ccccc1` (stereo not shown) [GSK1269851], which “%Inh” value is on record?
The value was 15%.

With `CC(C)(C)c1ccc2nccc(Nc3cccc(O)c3)c2c1` [GW856795] as the compound, how does the “%Inh” value read?
The value was 0%.

With `NCCCC(NC(=O)c1cc(Br)c(-c2ccnc3[nH]ccc23)s1)c1ccccc1.O=C(O)C(F)(F)F.O=C(O)C(F)(F)F` (stereo not shown) [GSK1287544] as the compound, how does the “%Inh” value read?
The value was 0%.

How did the “%Inh” value turn out when `Cl.c1ccc(-c2ccc3c(Nc4ccc5[nH]ncc5c4)ccnc3c2)nc1` [GW440137] was run?
The value was 23%.

How did the “%Inh” value turn out when `c1ccc(Oc2ccc(Nc3ccnc4cc(-c5ccc(CNCCN6CCOCC6)o5)ccc34)cc2)nc1` [GW567145] was run?
Its value is 18%.

For `O=C(Nc1cccc(Oc2ccc3nc(NC(=O)C4CC4)cn3n2)c1)c1ccccc1C(F)(F)F`, which “%Inh” value is on record?
The value was 7%.

With `CC(C)c1nc(-c2cccc(NS(=O)(=O)c3c(F)cccc3F)c2F)c(-c2ccnc(Nc3ccc(N4CCOCC4)nc3)n2)s1` [GSK2008607] as the compound, how does the “%Inh” value read?
The value was 34%.

`Nc1ncc(-c2cccnc2)c2scc(-c3ccc4c(c3)CCN4C(=O)Cc3ccccc3)c12` [GSK683281] was tested. Which “%Inh” value did it give?
The value was 27%.

For `Cn1cc(-c2ccc3c(c2)CCN3C(=O)Cc2cccc(F)c2)c2c(N)ncnc21` [GSK2603358], which “%Inh” value is on record?
Its value is 12%.

`Cl.NC(=O)c1cccc(Nc2nccc(Nc3ccc(Oc4c(Cl)cccc4Cl)c(Cl)c3)n2)c1` [GW659009] was tested. Which “%Inh” value did it give?
Its value is 44%.

With `COCCOCCOc1cc2ncc3c4ccc(C#N)cc4[nH]c3c2cc1OC` as the compound, how does the “%Inh” value read?
The value was 15%.

With `COc1cccc(-c2ccc3c(NC(=O)C4CC4)n[nH]c3n2)c1` [SB-710903] as the compound, how does the “%Inh” value read?
Its value is 13%.

Which “%Inh” value does the source give for `Nc1ncc(-c2ccc3nccc(-c4ccncc4)c3c2)cc1S(=O)(=O)N1CCOCC1` [GSK1627798] here?
The value was 9%.

With `Cc1ccc(C(=O)N2CC[C@@H](O)C2)cc1-n1c(C)cc(OCc2ccc(F)cc2F)c(Br)c1=O` as the compound, how does the “%Inh” value read?
Its value is 7%.

Which “%Inh” value does the source give for `O=C(O)C(F)(F)F.O=C(O)C(F)(F)F.O=c1[nH]ccc2nc(N[C@@H]3CCCNC3)nc(Nc3ccc(S(=O)(=O)N4CCOCC4)cc3)c12` [GSK2177277] here?
Its value is 99.3%.

How did the “%Inh” value turn out when `COc1cc(Nc2nccc(-c3c(-c4cccc(NC(=O)c5c(F)cccc5F)c4)nn4ncccc34)n2)cc(OC)c1OC` [GSK327238] was run?
The value was 0%.

For `COc1cccc(C2=C(Nc3ccc(Cl)c(C(=O)O)c3)C(=O)NC2=O)c1` [SB-390769], which “%Inh” value is on record?
Its value is 99.9%.

How did the “%Inh” value turn out when `Cc1ccc(C(=O)Nc2ccc(Nc3ccnc4cc(-c5nccs5)ccc34)cc2O)cc1.Cl` [GW494702] was run?
Its value is 10%.

With `CCn1c(-c2nonc2N)nc2c(C#CC(C)(C)O)nc(OC[C@H](N)c3ccccc3)cc21` [GSK943949] as the compound, how does the “%Inh” value read?
Its value is 18%.

For `COC(=O)Nc1nc2cc(Oc3ccc(NC(=O)Nc4cc(C(F)(F)F)ccc4F)cn3)ccc2[nH]1.Cl.Cl` [GW681170], which “%Inh” value is on record?
Its value is 9%.

With `Cl.Cl.NCC(NCc1ccc(-c2ccnc3[nH]ccc23)s1)c1ccccc1` (stereo not shown) [GSK1321565] as the compound, how does the “%Inh” value read?
The value was 71%.

How did the “%Inh” value turn out when `O=c1[nH]cc(-c2ccc(N3CCOCC3)cc2)c2sc(-c3cn[nH]c3)cc12` [GSK2276055] was run?
The value was 23%.

With `c1ccc(-c2cnc3nccnn23)cc1` [AH20685] as the compound, how does the “%Inh” value read?
The value was 0%.

`COc1cc(Nc2nccc(-c3c(-c4cccc(NC(=O)c5c(F)cccc5F)c4)nn4ccccc34)n2)cc(OC)c1OC` [GSK323521] was tested. Which “%Inh” value did it give?
The value was 19%.
